The structures appear in SMILES notation. Hit rate of the full screen: of about 67,000 compounds, about 300 (0.45%) showed an effect of 50% or more. The entries come from a sample that favours strong results as a whole.

For this assay, the target named is Polyketide synthase Pks13 (Mycobacterium tuberculosis (strain ATCC 25618 / H37Rv)) (UniProt I6X8D2). Put plainly: Mycobacterium tuberculosis Polyketide synthase 13 Thioesterase (PKS13). The class given is functional. The following applies: 30 µM. More on the design: scale not given: in the data most compounds retested in dose-response had high values.
Polyketide synthase Pks13 (Mycobacterium tuberculosis (strain ATCC 25618 / H37Rv)), sequence (I6X8D2 whole entry): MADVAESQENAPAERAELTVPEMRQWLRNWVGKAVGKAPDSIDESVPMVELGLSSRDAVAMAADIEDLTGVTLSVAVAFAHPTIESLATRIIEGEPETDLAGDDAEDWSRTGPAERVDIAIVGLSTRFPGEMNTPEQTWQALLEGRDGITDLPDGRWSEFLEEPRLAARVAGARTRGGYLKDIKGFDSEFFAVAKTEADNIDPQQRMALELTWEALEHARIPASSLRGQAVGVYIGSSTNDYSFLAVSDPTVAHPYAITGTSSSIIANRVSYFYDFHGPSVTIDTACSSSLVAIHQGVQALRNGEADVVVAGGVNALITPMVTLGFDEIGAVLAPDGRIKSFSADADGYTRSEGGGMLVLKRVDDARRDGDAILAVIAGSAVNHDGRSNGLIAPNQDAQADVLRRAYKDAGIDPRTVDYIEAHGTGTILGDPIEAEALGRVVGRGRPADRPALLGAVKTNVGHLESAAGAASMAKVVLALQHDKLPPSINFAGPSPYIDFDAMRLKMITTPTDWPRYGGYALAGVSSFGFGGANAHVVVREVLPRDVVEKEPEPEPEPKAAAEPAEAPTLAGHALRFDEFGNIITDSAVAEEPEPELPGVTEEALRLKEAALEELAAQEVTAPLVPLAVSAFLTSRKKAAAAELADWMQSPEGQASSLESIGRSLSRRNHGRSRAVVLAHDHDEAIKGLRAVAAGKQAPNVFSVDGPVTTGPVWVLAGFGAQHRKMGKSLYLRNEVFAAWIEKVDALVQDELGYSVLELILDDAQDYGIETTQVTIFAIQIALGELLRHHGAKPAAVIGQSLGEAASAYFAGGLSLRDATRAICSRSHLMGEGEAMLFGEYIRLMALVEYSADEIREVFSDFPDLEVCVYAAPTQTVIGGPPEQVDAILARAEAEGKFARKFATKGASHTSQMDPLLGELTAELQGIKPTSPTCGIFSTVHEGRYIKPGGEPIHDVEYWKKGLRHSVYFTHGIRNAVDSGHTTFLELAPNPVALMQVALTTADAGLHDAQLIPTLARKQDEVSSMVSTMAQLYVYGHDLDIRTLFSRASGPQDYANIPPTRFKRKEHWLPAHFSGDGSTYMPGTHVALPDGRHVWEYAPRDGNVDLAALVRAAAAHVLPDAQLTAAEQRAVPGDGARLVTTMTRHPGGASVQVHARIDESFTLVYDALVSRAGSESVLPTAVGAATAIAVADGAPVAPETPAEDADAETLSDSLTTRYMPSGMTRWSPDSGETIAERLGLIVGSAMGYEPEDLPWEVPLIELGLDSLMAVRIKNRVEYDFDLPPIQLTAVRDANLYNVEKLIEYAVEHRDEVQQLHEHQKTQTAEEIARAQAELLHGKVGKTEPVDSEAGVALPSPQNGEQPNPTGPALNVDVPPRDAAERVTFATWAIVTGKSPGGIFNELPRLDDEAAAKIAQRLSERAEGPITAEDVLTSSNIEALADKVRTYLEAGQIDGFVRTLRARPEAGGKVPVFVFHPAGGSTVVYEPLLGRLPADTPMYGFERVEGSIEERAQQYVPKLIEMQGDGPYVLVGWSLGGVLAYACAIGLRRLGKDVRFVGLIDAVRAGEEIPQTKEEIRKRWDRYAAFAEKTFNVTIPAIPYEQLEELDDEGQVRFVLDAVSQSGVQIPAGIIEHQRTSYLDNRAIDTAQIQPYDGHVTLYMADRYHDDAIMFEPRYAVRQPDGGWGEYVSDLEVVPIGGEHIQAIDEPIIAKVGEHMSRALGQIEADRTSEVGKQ
For `CC(C)c1nnc(CN2CCCC3(CC2)CN(C)C(=O)O3)o1` (configuration not stated), the Percent Effect is -10.9%.

On to `COc1ccc(C2Nc3ccccc3NC3=C2C(=O)NC3)cc1OC` (configuration not stated), for which the Percent Effect is -7.87%.

Regarding `O=C(O)C1c2nc[nH]c2CCN1Cc1ccccc1-c1ccccc1` (configuration not stated), the Percent Effect stood at 62.3%.

`O=C(N[C@@H]1CN(c2ncccn2)C[C@@H]2CCCO[C@@H]21)c1cnccn1`: the Percent Effect is -18%.

Consider `COCc1ccc(CNc2cncc(-n3cccn3)n2)cc1`, for which the Percent Effect stood at 52.2%.

In the case of `Cc1nc(CN(C)C(=O)NC(C)c2ccc3c(c2)OCCO3)cs1` (configuration not stated), the Percent Effect was 58%.

On to `Cc1cc(CNC(=O)c2ccno2)c(C)o1`, for which the Percent Effect is -13.1%.

As for `CCCc1ccc(CN2CCN(C(=O)CC(C)C)[C@@H]3CS(=O)(=O)C[C@@H]32)o1`, the Percent Effect was -12.9%.

As for `CNC[C@H]1CC[C@H](c2cc(CN(C)C(=O)c3cnccn3)n(C)n2)CC1`, the Percent Effect is -6.04%.

As to `O=C1CC[C@H]2[C@H](CCN2c2ccccn2)N1CC1CCOCC1`, the Percent Effect is -8.5%.

`CCc1nccn1CC(=O)N1C[C@H]2CC[C@@H]1CN(C(=O)N(C)C)C2`: the Percent Effect was found to be -13.8%.

In the case of `Cc1cc2nc(SCC(=O)N3CCCC3)n(C)c(=O)c2[nH]1`, the Percent Effect is -2.84%.

As to `CCS(=O)(=O)NC[C@]12COC[C@H]1CN(Cc1cccc(OC)c1)C2`, the Percent Effect is -39.6%.

Turning to `N#Cc1c(N2CCCN(C3CCOCC3)CC2)nc2ccccn12`, the Percent Effect was 95.8%.

`CC(=O)N1C[C@@H](c2ccsc2)[C@@H]2CN(CC3CCCCC3)CC[C@@H]21`: the Percent Effect is 18%.

As to `CCOc1ccc(NS(=O)(=O)c2cc(C)c(C(=O)O)s2)cc1F`, the Percent Effect was -32.1%.

Regarding `CNC(=O)[C@H]1C[C@@H]2CCN(CCc3ccccc3)C[C@@H]2O1`, the Percent Effect was -653%.

Regarding `COc1cc(N2C[C@@H]3COC[C@]3(COCc3cccc(C)n3)C2)ncn1`, the Percent Effect was -18.9%.

`COc1cccc(-c2noc(-c3ccc(NCC(C)C)nc3)n2)c1OC`: the Percent Effect was found to be 66%.

For the molecule `Cc1cc(C(=O)N2CC[C@H]3[C@H](C[C@@H](CN4CCCC4)N3C)C2)c(C)o1`, the Percent Effect is -16.7%.

On to `CN1C(=O)C[C@@H]2[C@@H]1CCN2C(=O)c1ccc[nH]1`, for which the Percent Effect is -5.06%.

On to `Cc1ccccc1CN1CCN(c2ncnc3c2NC(=O)CN3)CC1`, for which the Percent Effect was -5.54%.

With `CC(C)OCc1ncn2c1CN(Cc1cccs1)CCC2`, the Percent Effect came to -19.5%.

Take `CCc1nc(C2CCCN2C(=O)c2nccnc2N)no1` (configuration not stated): the Percent Effect is 29.6%.

Turning to `COCC(=O)N1CC[C@@H]2O[C@H](COCc3ccncc3)CC[C@@H]21`, the Percent Effect is -12.9%.

As for `CC(=O)N1CCCN(C(=O)NC(C)c2csc3ccccc23)CC1` (configuration not stated), the Percent Effect was -15.4%.

In the case of `N#Cc1cc(C#N)c(SCCC(=O)Nc2ccc(F)cc2)nc1N`, the Percent Effect was -20.2%.

As for `CC(C)NC(=O)c1cc2c(nc1N(C)C)CCN(S(=O)(=O)C1CC1)CC2`, the Percent Effect was 33.7%.

In the case of `Cc1cccc(CN2CC[C@H]3OCC[C@@]3(C(=O)N3CCCO3)C2)n1`, the Percent Effect is 8.33%.

With `CCOCCCNC(=O)c1cn(C(C)(C)C)c2ncccc12`, the Percent Effect is 60.2%.

`Cc1ccc(-c2cc(C(=O)NCCCc3csc(N)n3)[nH]n2)o1`: the Percent Effect came out at -10.8%.

`COc1cnc(N2CCN(C)CC2)nc1-c1ccnn1C`: the Percent Effect amounted to 68%.

For `CN(C)S(=O)(=O)N1C[C@H]2CCC[C@@]2(COCc2cccnc2)C1`, the Percent Effect was -34%.

Take `COCc1nc(C(=O)N2CCCC2c2ccc(OC)cc2)cs1` (configuration not stated): the Percent Effect came to 76.5%.

Take `Cc1nc2cc(C3CCN(C(=O)c4ccccn4)CC3)nn2c(O)c1C`: the Percent Effect was -23.4%.

Consider `O=C(NC1CC1)[C@@H]1C[C@@H]2CCN(Cc3ccoc3)C[C@@H]2O1`, for which the Percent Effect was -9.29%.

As for `Cc1n[nH]c(C)c1CNc1ccc(-c2nc(C3CC3)no2)cn1`, the Percent Effect is 3.88%.

For the molecule `CN(C[C@@H]1CCC[C@@H]2CN(c3ncccn3)C[C@@H]21)C1CC1`, the Percent Effect turned out to be 75.8%.

As to `NC(=O)CCSc1n[nH]c(-c2ccc3c(c2)CCC3)n1`, the Percent Effect was -2.85%.

Consider `c1ccc(O[C@@H]2CN(Cc3nccs3)[C@@H]3CCCO[C@@H]32)nc1`, for which the Percent Effect was -21.3%.

With `C=Cn1ncc(CN2C[C@@H]3C[C@@H](O)CN3C[C@@H]2Cc2ccccc2)c1C`, the Percent Effect was -6.39%.

As for `CCOCC1CN(C(=O)c2cccn2C)Cc2cnn(CC3CC3)c21` (configuration not stated), the Percent Effect is -11.3%.

Take `COc1ccc(C(C)Nc2cnn(C)c(=O)c2Cl)cc1OC` (configuration not stated): the Percent Effect is 2.82%.

Consider `O=c1c(NCCCO)c(N2CCN(c3ccccc3)CC2)c1=O`, for which the Percent Effect was determined as 4.71%.

Consider `Cn1cc(CN2C[C@@H]3OCCN(CC4CCCC4)[C@@H]3C2)cn1`, for which the Percent Effect was -22.6%.

Take `CCc1cccc(C)c1NC(=O)C1CC(=O)N(Cc2ccccn2)C1` (configuration not stated): the Percent Effect is 58.8%.

Consider `CNC(=O)c1cc2c(nc1NCC(C)C)CCN(c1ncccn1)CC2`, for which the Percent Effect is 16.7%.

On to `CC(NC(=O)COCC(F)(F)F)c1nnc2n1CCCCC2` (configuration not stated), for which the Percent Effect is -15.5%.

On to `Cc1nc([C@@H]2C[C@@H]3CCN(Cc4cnn(C)c4)C[C@H]3O2)sc1C`, for which the Percent Effect was -30.4%.

Turning to `CCOCCN1CCN([C@@H]2c3ccccc3C3(CCNCC3)[C@H]2O)CC1`, the Percent Effect was 82.6%.

As to `CNC(=O)c1cc2c(nc1NCC(C)C)CCN(S(C)(=O)=O)CC2`, the Percent Effect was 51%.

For `CCN1C(=O)C[C@@H]2[C@@H]1CCN2S(=O)(=O)Cc1ccc(C)cc1`, the Percent Effect was 16.4%.

For the molecule `CC(C)Nc1nc2c(cc1C(=O)NCC1CC1)CCN(C)CC2`, the Percent Effect was 90.8%.

With `CC(C)Nc1nc2c(cc1C(=O)NCC1CC1)CCN(CC1CC1)CC2`, the Percent Effect was found to be 69.4%.

Consider `CNC(=O)[C@@]12CCCN(c3ncccn3)[C@@H]1CN(c1ncc(C)cn1)C2`, for which the Percent Effect was -27.3%.

As for `Cn1cnc(S(=O)(=O)N2CCO[C@H]3[C@H](OCC4CC4)CC[C@@H]32)c1`, the Percent Effect came to -28.3%.

For `CCOCCOCc1cccc(CNc2cncc(-n3cccn3)n2)c1`, the Percent Effect is 53.8%.

In the case of `CNS(=O)(=O)c1csc(C(=O)N(C)Cc2ccccc2C)c1`, the Percent Effect was 51.6%.

Regarding `CCC1=N[C@@]2(CC[C@@H]3CN(C(=O)Nc4ccccc4)C[C@@H]32)C(=O)N1C`, the Percent Effect amounted to 7.9%.

Consider `Cc1cc(C(=O)N2C[C@@H]3OCCN(CCN4CCCC4)[C@@H]3C2)c(C)o1`, for which the Percent Effect was -5.69%.

On to `c1ccc(CCCN2CC[C@H](c3nnc(-c4cccnc4)o3)C2)cc1`, for which the Percent Effect was determined as -20%.

Consider `Cc1nnc(N2CC[C@H]3C[C@@H](C(=O)NC4CCCC4)O[C@H]3C2)s1`, for which the Percent Effect is -27.2%.

For the molecule `O=C(C1CC1)N1CCN2C[C@@H](CO)[C@H](c3ccccc3)[C@H]2C1`, the Percent Effect was 2.09%.

`COCCc1noc(-c2cn(CCc3ccccc3)nn2)n1`: the Percent Effect was 62.2%.

For the molecule `CCc1ccc(CN2C[C@H](OC)[C@H]3COC[C@H]32)o1`, the Percent Effect is -5.96%.

With `Cc1ncc2c(n1)CN(CCCc1nc3ccccc3o1)CC2`, the Percent Effect was found to be 94.6%.

Take `COc1ccc2[nH]cc(-c3ccnc(NC4CCCC4)n3)c2c1`: the Percent Effect is 18.6%.

For the molecule `CCn1c(SCC(=O)N2CCCC2)nc2cc(C)[nH]c2c1=O`, the Percent Effect was 54.6%.

Consider `Cc1ccnc(NC(=O)c2ccc(Cl)o2)c1`, for which the Percent Effect is -6.1%.

Turning to `COCCN1CC[C@H]2CN(c3cc(OC)ncn3)C[C@@H]2C1=O`, the Percent Effect was 25.2%.

Turning to `O=C1[C@@H]2CCN(Cc3ccoc3)C[C@@H]2OCCN1c1cccnc1`, the Percent Effect was determined as -7.12%.

With `CCCN1CCN(C(=O)c2cnccn2)[C@H]2CS(=O)(=O)C[C@H]21`, the Percent Effect was -4.16%.

Take `COc1ccc2[nH]c(C[C@@H]3C[C@@H](C(C)C)[C@H](CN(C)C)C=C3C)nc2c1`: the Percent Effect was 1.51%.

With `CN1CC[C@H]2CN(C(=O)c3csc(Cc4ccccc4)n3)C[C@H]21`, the Percent Effect was -37.9%.

Turning to `O=C(NCC1CC1)[C@@H]1CCO[C@@H]2CCN(Cc3ccc(F)cc3)C[C@H]21`, the Percent Effect is -0.289%.

Regarding `Cc1nnc(N2C[C@H](OCCCn3cccn3)[C@H]3OCCC[C@H]32)s1`, the Percent Effect was determined as -20.4%.

On to `CCCN1CCN(C(=O)c2cc[nH]n2)[C@H]2CS(=O)(=O)C[C@H]21`, for which the Percent Effect is -8.12%.

Regarding `COc1ncc(-c2cc(-c3ccn(C)c3)nc(N)c2C#N)cn1`, the Percent Effect turned out to be 9.8%.

For the molecule `CS(=O)(=O)N[C@@H]1CN(Cc2ccoc2)C[C@@H]2CCCO[C@@H]21`, the Percent Effect was -30.2%.

For `CN1CCO[C@H]2CN(S(=O)(=O)c3ccc(C#N)cc3)C[C@H]21`, the Percent Effect was -7.61%.

Take `CCOc1cccc(NS(=O)(=O)c2cc(C(=O)O)cs2)c1`: the Percent Effect is 0.586%.

Turning to `O=C(Nc1nc2c(s1)CN(S(=O)(=O)C1CC1)CC2)c1cccc(Cl)c1`, the Percent Effect was 75.5%.

Regarding `c1cnc(N2CCC3(CC2)CC(NCC2CC2)c2ccccc23)nc1` (configuration not stated), the Percent Effect is 2.19%.

`Cc1cc(NCc2cccc(C#N)c2)ccc1C(=O)N(C)C`: the Percent Effect is -4.66%.

For the molecule `O=C1CN([C@@H]2CC[C@@H](NS(=O)(=O)c3ccccc3)[C@H]2O)CCN1`, the Percent Effect is 0.207%.

Turning to `CC(C)NC(=O)NC(C)c1nc(-c2ccccc2)cs1` (configuration not stated), the Percent Effect was 0.666%.

Turning to `CN1CCC(NC(=O)c2cc(F)cc(Cl)c2O)C1=O` (configuration not stated), the Percent Effect amounted to 54%.

As for `CN(C)C(=O)CN1C[C@@H]2CC[C@H](C1)N(Cc1ccccc1OCCO)C2`, the Percent Effect is -4.8%.

Turning to `O=C([C@H]1CC[C@@H]2[C@@H](CCN2c2ncccn2)O1)N1CCCCO1`, the Percent Effect is 4.55%.

Turning to `CC(C)NC(=O)N1CCCn2cnc(CN3CCCC3=O)c2C1`, the Percent Effect was -40.2%.

Consider `CCC[C@H]1CN(S(C)(=O)=O)C[C@@H]1NC(=O)Cc1ccc(OC)cc1`, for which the Percent Effect is -10.8%.

As for `Nc1nccc(N2CCCC(CO)(CCOc3ccccc3)C2)n1` (configuration not stated), the Percent Effect was -23.1%.

In the case of `CC(=O)NCC1CCN(C(=O)NCc2ccc3c(c2)OCCO3)CC1`, the Percent Effect stood at -0.159%.

`c1ccc2oc(CN3CCCCC3Cn3cncn3)nc2c1` (configuration not stated): the Percent Effect was -0.333%.

For the molecule `CCC(Cn1ccc2[nH]c(=O)c(C#N)cc2c1=O)OC` (configuration not stated), the Percent Effect was found to be -9.98%.

Regarding `C[C@H]1C[C@H]2CN(S(=O)(=O)c3ccc(F)cc3)CC[C@@H]2O1`, the Percent Effect worked out at -20.4%.

Turning to `CNC(=O)[C@H]1C[C@@H]2CN(C(=O)c3cncc(C)c3)C[C@@H]2N1C`, the Percent Effect amounted to 19.6%.

As for `Cc1nnc([C@H]2CC[C@@H]3[C@@H](CCN3Cc3c(C)noc3C)O2)o1`, the Percent Effect is -7.83%.

Take `NC(=O)CCC(=O)N1CCc2[nH]nc(-c3ccc4c(c3)OCO4)c2C1`: the Percent Effect came to -10.3%.

In the case of `CC(C)(C)Nc1nc(-c2cccnc2)c(-c2ccnc(NCCO)n2)s1`, the Percent Effect was determined as 121%.

Turning to `NCC1[C@H]2CN(Cc3cccc(Cl)c3)C[C@@H]12` (some centres not stated), the Percent Effect was -29.5%.

With `CCN(CC)C(=O)c1nnc2ccc(N3CCOCC3)cc2n1`, the Percent Effect was 51.7%.

In the case of `COc1cc(N2C[C@@H]3CC[C@H](C2)N(CC2CCC2)C3=O)ncn1`, the Percent Effect is -4.75%.

`Cc1cc(C)n(-c2nc(C(=O)NCCS(=O)(=O)N3CCCCC3)cs2)n1`: the Percent Effect was 16%.

`O=C(COCC1CC[C@H]2[C@H](CCN2c2ncccn2)O1)N1CCCC1` (some centres not stated): the Percent Effect amounted to 9.91%.

In the case of `CC(C)c1noc(CN(CCC2CCCCC2)CC(N)=O)n1`, the Percent Effect is -4.56%.

For `CCO[C@H]1CC[C@H]2[C@H]1OCCN2C(=O)c1nn(C)c2ccccc12`, the Percent Effect is -2.76%.

The values are drawn from ChEMBL document CHEMBL3988442, “University of Dundee, Small-Polar-MMV Screening Library” (2021).
